Assay results: the supplement of paper PMC10338343
± gives the standard deviation.

Tested on: MILI (PIWIL2) piRISC loaded with piRNA #1 (26 nt)
Experiment: pre-steady-state target cleavage rate (min^-1); guide: piRNA #1 5'p-UGAGGUAGUAGGUUGUAUAGUAUCCA; MIWI and MILI are mouse PIWI proteins and EfPiwi is from a freshwater sponge; tags in brackets are library labels; higher = faster piRNA-guided slicing of the target
Conditions: auxiliary factor: 500 nM mouse GTSF1
Outline: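 Sequencing of uncleaved targets, normalised to depth and to weakly complementary targets, was the readout of this Cleave-'n-Seq assay. A transcribed, DNA-blocked target RNA library (0.1 nM) was mixed with 1 nM active affinity-purified piRISC carrying one synthetic guide, with or without 500 nM GTSF1 partner protein, in HEPES–potassium acetate buffer at 33 °C for 0–8 or 0–960 min. Three trials were pooled, k3 was capped at 0.0001 min^-1, and a burst-and-steady-state fit gave the pre-steady-state cleavage rate.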

Question: Which “pre-steady-state target cleavage rate” value does the source give for GGAGACCUAUGUAUACAACGUUCUACCUCA here?
Answer: 0.00392 ± 0.0018

Question: GGAGACCUAUGAAUACAACCUACUAGCCUCA was tested. Which “pre-steady-state target cleavage rate” value did it give?
Answer: 0.00742 ± 0.0038

Question: For GGAGACCUAUCUAUACAACCGUACUACCUCA, which “pre-steady-state target cleavage rate” value is on record?
Answer: 0.00775 ± 0.0032

Question: With GGAGACCUAUGUAUACAUCGUACUACCUCA as the sequence, how does the “pre-steady-state target cleavage rate” value read?
Answer: 0.00791 ± 0.003

Question: GGAGACCUUACUUUACAACCUACUAGCUCA was tested. Which “pre-steady-state target cleavage rate” value did it give?
Answer: 0.111 ± 0.02

Question: How did the “pre-steady-state target cleavage rate” value turn out when GGAGACCUAACUAAUCAACCUACUACCUCA was run?
Answer: 0.0719 ± 0.016

Question: GGAGACCUUACUAUACAACCUACAACCACA was tested. Which “pre-steady-state target cleavage rate” value did it give?
Answer: 0.0494 ± 0.013

Question: With GGAGACCUAUGUAUACAACCUACAAGCUCA as the sequence, how does the “pre-steady-state target cleavage rate” value read?
Answer: 0.0033 ± 0.0026

Question: Which “pre-steady-state target cleavage rate” value does the source give for GGAGACGAUACUAUAGUUCCUACUACCUCA here?
Answer: 0.161 ± 0.012

Question: For GGAGACGAUAGUAUACUACCUACUACCUCA, which “pre-steady-state target cleavage rate” value is on record?
Answer: 0.148 ± 0.012

Question: GGAGACCUUCUAUACAACCUACUACCUCA was tested. Which “pre-steady-state target cleavage rate” value did it give?
Answer: 0.0879 ± 0.016

Question: For GGAGAGGAAACUAUACAACGUACUACCUCA, which “pre-steady-state target cleavage rate” value is on record?
Answer: 0.0138 ± 0.0051

Question: Which “pre-steady-state target cleavage rate” value does the source give for GGAGACCUAUGAAUACAACCUACUACCUUCA here?
Answer: 0.00676 ± 0.0021

Question: How did the “pre-steady-state target cleavage rate” value turn out when GGAGACCUAUGAAUACAACCUACUACAUCA was run?
Answer: 0.00323 ± 0.0026

Question: GGAGACCUAUGAAUACAACCUACUACCACA was tested. Which “pre-steady-state target cleavage rate” value did it give?
Answer: 0.00626 ± 0.0028

Question: Which “pre-steady-state target cleavage rate” value does the source give for GGAGACCUAACUAUAGAACCUACUACCUCA here?
Answer: 0.131 ± 0.021

Question: How did the “pre-steady-state target cleavage rate” value turn out when GGAGACCUUACUAUACAUGCUACUACCUCA was run?
Answer: 0.111 ± 0.0086

Question: GGAGUGGAUUCUAUAGAACCUACUACCUCA was tested. Which “pre-steady-state target cleavage rate” value did it give?
Answer: 0.179 ± 0.012

Question: How did the “pre-steady-state target cleavage rate” value turn out when GGAGACCUUACUAAACAACCUACUAGCUCA was run?
Answer: 0.139 ± 0.018

Question: With GGAGACCUAUGAUUACAAGCUACUAGCUCA as the sequence, how does the “pre-steady-state target cleavage rate” value read?
Answer: 0.00635 ± 0.0034

Question: GGAGACCUAUGAUUACAACCUACUACCUGCA was tested. Which “pre-steady-state target cleavage rate” value did it give?
Answer: 0.00769 ± 0.0026

Question: For GGAGACCUAUGAUUACAUCCUACUACGUCA, which “pre-steady-state target cleavage rate” value is on record?
Answer: 0.00263 ± 0.0026

Question: Which “pre-steady-state target cleavage rate” value does the source give for GGAGACCAUACUAUUCAACCAACUACCUCA here?
Answer: 0.00316 ± 0.0029

Question: With GGAGACCUAUGAAUACAAUCUACUACCUCA as the sequence, how does the “pre-steady-state target cleavage rate” value read?
Answer: 0.00544 ± 0.0022
